# Where “and” joins values, the source holds several entries; their conditions need not be identical. Equal entries are not always repeated. Values without a mark were called inactive. Records with an inconclusive call do not appear. Where a call stands in place of a potency, no number is given. Calls of active or inactive are those of the source. Unless noted, calls follow the shape of the dose curve; as a rule, active = well fitted curve in the direction sought with a large enough effect in the repeat runs; inconclusive = weak or mixed curves; inactive = no such curve, though single readings can be large; an effect the other way counts as inactive or inconclusive.
# How the values were obtained:
# [1] = qHTS assay to identify small molecule antagonists of the glucocorticoid receptor (GR) signaling pathway - cell viability counter screen (AID 720693); also: nearly all actives have a fitted effect of over 55% in size
# [2] = qHTS assay for identifying genotoxic compounds that show differential cytotoxicity against isogenic chicken DT40 cell lines with known DNA damage response pathways - wild type cell line (AID 743012); also: nearly all actives have a fitted effect of over 60% in size; also: potency is read from the fitted curve at half-maximal effect
# Outline: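 Viability of DNA repair-proficient chicken DT40 cells was assessed by CellTiter-Glo luminescence following 40 h compound exposure at 37 C/5% CO2.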
# [3] = qHTS assay for identifying genotoxic compounds that show differential cytotoxicity against isogenic chicken DT40 cell lines with known DNA damage response pathways - Rev3 mutant cell line (AID 743014); also: nearly all actives have a fitted effect of over 55% in size; also: potency is read from the fitted curve at half-maximal effect
# [4] = qHTS assay to identify small molecule antagonists of the androgen receptor (AR) signaling pathway - cell viability counter screen (AID 743033; also: nearly all actives have a fitted effect of over 45% in size; also: potency is read from the fitted curve at half-maximal effect)
# [5] = qHTS assay to identify small molecule antagonists of the androgen receptor (AR) signaling pathway using the MDA cell line - cell viability counter screen (AID 743041; also: nearly all actives have a fitted effect of over 45% in size; also: potency is read from the fitted curve at half-maximal effect)
# Outline: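 qHTS viability read-out; MDA-kb2 AR-luc; R1881-stimulated; 16 h exposure at 37C, 0% CO2; CellTiter-Fluor, 30 min; fluorescence intensity.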
# [6] = qHTS assay for identifying genotoxic compounds that show differential cytotoxicity against isogenic chicken DT40 cell lines with known DNA damage response pathways - Rad54/Ku70 mutant cell line (AID 743015); also: nearly all actives have a fitted effect of over 60% in size; also: potency is read from the fitted curve at half-maximal effect
# [7] = target: Androgen receptor (Homo sapiens) (UniProt P10275); test: qHTS assay to identify small molecule antagonists of the androgen receptor (AR) signaling pathway (AID 743035; active = well fitted inhibition curve with a large enough effect in the signal ratio in the repeat runs, not every such curve was filed as active; the % refers to the signal ratio)
# Chain of Androgen receptor (Homo sapiens) (P10275 whole entry, looked up): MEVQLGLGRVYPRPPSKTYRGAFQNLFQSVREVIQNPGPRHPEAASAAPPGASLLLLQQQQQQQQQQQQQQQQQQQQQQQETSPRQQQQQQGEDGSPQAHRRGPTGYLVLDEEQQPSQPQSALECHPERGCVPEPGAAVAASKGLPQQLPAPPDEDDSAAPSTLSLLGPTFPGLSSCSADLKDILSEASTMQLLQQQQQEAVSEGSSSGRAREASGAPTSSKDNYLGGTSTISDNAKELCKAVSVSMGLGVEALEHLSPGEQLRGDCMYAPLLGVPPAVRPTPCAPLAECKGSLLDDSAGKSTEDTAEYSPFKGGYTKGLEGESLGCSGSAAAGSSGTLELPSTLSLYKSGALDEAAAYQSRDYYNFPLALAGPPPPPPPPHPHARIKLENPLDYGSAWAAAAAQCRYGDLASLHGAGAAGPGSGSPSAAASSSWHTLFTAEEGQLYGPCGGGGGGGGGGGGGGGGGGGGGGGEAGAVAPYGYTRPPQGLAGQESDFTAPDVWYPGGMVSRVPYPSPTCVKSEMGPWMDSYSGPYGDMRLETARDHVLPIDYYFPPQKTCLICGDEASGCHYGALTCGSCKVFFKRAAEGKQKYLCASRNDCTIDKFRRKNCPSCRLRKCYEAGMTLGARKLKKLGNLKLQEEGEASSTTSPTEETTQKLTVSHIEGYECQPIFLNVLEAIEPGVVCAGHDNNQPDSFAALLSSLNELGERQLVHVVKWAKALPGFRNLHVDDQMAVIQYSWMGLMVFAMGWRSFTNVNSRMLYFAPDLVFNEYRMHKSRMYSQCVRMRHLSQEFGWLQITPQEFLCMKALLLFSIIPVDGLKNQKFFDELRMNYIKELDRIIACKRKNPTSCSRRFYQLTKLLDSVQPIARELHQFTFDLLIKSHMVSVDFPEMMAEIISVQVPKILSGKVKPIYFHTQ
# Outline: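 Reporter HEK293 cells were exposed to compounds and R1881 overnight (16 h, 37C); beta-lactamase activity was then quantified by FRET fluorescence.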
# [8] = target: Androgen receptor (Homo sapiens) (UniProt P10275); test: qHTS assay to identify small molecule agonists of the androgen receptor (AR) signaling pathway (AID 743036; active = well fitted activation curve with a large enough effect in the signal ratio in the repeat runs, with a control signal flat, not every such curve was filed as active; the % refers to the signal ratio)
# Outline: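 Activation was read as beta-lactamase FRET signal from LiveBLAzer B/G substrate, added for 2 h at room temperature. Before that, GeneBLAzer AR-UAS-bla GripTite (HEK293) cells had 16 h compound exposure at 37C.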
# [9] = target: Androgen receptor (Homo sapiens) (UniProt P10275); test: qHTS assay to identify small molecule agonists of the androgen receptor (AR) signaling pathway using the MDA cell line (AID 743040; also: nearly all actives have a fitted effect of over 20% in size); details: MDA-kb2 AR-luc cells, MMTV luciferase, 16 h, stronger effect = higher value
# Outline: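 Agonist activity is measured as luciferase luminescence in human MDA-kb2 cells whose MMTV reporter responds to both AR and GR. Compounds in DMSO incubate 16 h at 37C, 0% CO2, and ONE-Glo is read after 30 min.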
# [10] = target: Androgen receptor (Homo sapiens) (UniProt P10275); test: qHTS assay to identify small molecule antagonists of the androgen receptor (AR) signaling pathway using the MDA cell line (AID 743042; also: nearly all actives have a fitted effect of over 55% in size)
# Outline: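 MDA-kb2 cells (human breast carcinoma, stably carrying an MMTV-luciferase reporter responsive to AR and GR) were plated at 3,000 cells/well and preincubated 5 hr at 37C, then given compound plus R1881 agonist for 16 h. ONE-Glo luminescence was read.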
SMILES,Potency [1],Potency [2],Potency [3],Potency [4],Potency [5],Potency [6],Potency [7],Potency [8],activity change ([9]; at 70.3 µM (top of the series)),Potency [10],activity change ([9]; at 95 µM (top of the series)) [%]
Cc1ccc(C)c(S(=O)(=O)O)c1,inactive,inactive,inactive,inactive,inactive,,,,,,
CC1(C)C(=O)N(Cl)C(=O)N1Cl,inactive,inactive,inactive,inactive,inactive,,,,,,
CCn1cc(C(=O)O)c(=O)c2cc3c(cc21)OCO3,inactive,inactive,inactive,inactive,inactive,inactive,,,,,
O=[N+]([O-])c1ccccc1C(F)(F)F,inactive,inactive,inactive,inactive,inactive,,inactive,inactive,0.939% and 0.0136%,inactive,
O=c1c(O)c(-c2ccc(O)c(O)c2)oc2cc(O)cc(O)c12,inactive,,54.5 µM (active) and 27.5 µM (active) and 61.1 µM (active),inactive,inactive,,,,,,
COC(=O)CCCCC(=O)OC,inactive,inactive,inactive,inactive,inactive,,,,,,
Cc1ccc([N+](=O)[O-])cc1N,inactive,inactive,inactive,inactive,inactive,,,,,,
CC(=O)OC[C@H]1O[C@@](COC(C)=O)(O[C@H]2O[C@H](COC(C)=O)[C@@H](OC(C)=O)[C@H](OC(C)=O)[C@H]2OC(C)=O)[C@@H](OC(C)=O)[C@@H]1OC(C)=O,inactive,inactive,inactive,inactive,inactive,,,,,,
COC(=O)OC,inactive,inactive,inactive,inactive,inactive,,,,,,
Cc1ccccc1C=O,inactive,inactive,inactive,inactive,inactive,,,,,,
O=C(O)Cc1c[nH]c2ccccc12,inactive,inactive,inactive,inactive,inactive,,,,,,
CC(C)=CCC/C(C)=C/C=O,inactive,inactive,inactive,inactive,inactive,,,,,,
OCC(CO)(CO)CO,inactive,inactive,inactive,inactive,inactive,,,,,,
CCCCC(=O)O,inactive,inactive,inactive,inactive,inactive,,,,,,
c1cnc2c(c1)ccc1cccnc12,inactive,3.09 µM (active) and 1.54 µM (active) and 3.86 µM (active),1.38 µM (active) and 1.22 µM (active) and 2.43 µM (active),4.9 µM (active),49 µM (active) and 30.6 µM (active),1.38 µM (active) and 686 nM (active) and 1.54 µM (active),,,,,
C=C(C)CC(C)(C)C,inactive,inactive,inactive,inactive,inactive,,,,,,
C=CC(=O)NCOCCCC,inactive,inactive,inactive,inactive,inactive,inactive,,,,,
Cc1ccc(C(C)C)cc1,,inactive,inactive,inactive,inactive,inactive,inactive,inactive,1.12%,inactive,0.115
NC(N)=S,,inactive,inactive,inactive,inactive,inactive,,,,,
CCCOC(=O)NCCCN(C)C,,inactive,inactive,inactive,inactive,,,,,,
CCCN(CCC)C(=O)SCC,,inactive,inactive,inactive,inactive,inactive,inactive,inactive,1.01%,inactive,-1.98
CC(=O)OCc1ccc2c(c1)OCO2,,inactive,inactive,inactive,inactive,inactive,,,,,
COc1ccc([C@@H]2CC(=O)c3c(O)cc(O[C@@H]4O[C@H](CO[C@@H]5O[C@@H](C)[C@H](O)[C@@H](O)[C@H]5O)[C@@H](O)[C@H](O)[C@H]4O)cc3O2)cc1OC,,inactive,inactive,inactive,inactive,inactive,,,,,
COc1ccc(N)c(OC)c1,,inactive,inactive,inactive,inactive,,,,,,
CO[Si](CCCNCCN)(OC)OC,,inactive,inactive,inactive,inactive,inactive,inactive,inactive,-2.52%,inactive,0.325
Cc1cccc(C)c1[N+](=O)[O-],,inactive,inactive,inactive,inactive,inactive,,,,,

# From PubChem BioAssay (Tox21)
